Pol iota inh: blocks human DNA polymerase iota activity | AID 588590 | Q9UNA4 | actives 1% (n = 390,000) | Potency, µM (titrated, usually from 115 µM), most hits filed as inhibitors | Pol iota fluorescent replication assay, 10 min
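Fluorescent replication assay read twice, at 0 min and 10 min after adding 50 nM (final) substrate. Enzyme (10 nM) and compounds were first incubated 15 min at room temperature; enzyme-free buffer wells were negative controls.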
POLB inh: inhibitors of human DNA polymerase beta | actives 1.3% (n = 340,000) | P06746 | Pol beta primer extension/strand displacement, fluorescence kinetic | Potency, µM (titrated, usually from 114 µM), most hits filed as inhibitors | AID 485314
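Preincubation: enzyme (10 nM) with compound, 15 min, RT. Reaction: substrate added to 50 nM final. Reads: 0 and 10 min. Analysis: normalized, Hill fit.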
PI5P4Ka inh: blocks human PI5P4K alpha kinase activity; P48426; PI5P4Kalpha enzyme, ADP-Glo luminescence, 60 min; stronger effect = lower value; max response, %; actives 1.2% (n = 330,000); AID 652105; active = max response of -50% or lower; inconclusive = between -30% and -50%; inactive = -30% or higher; also: value at the top dose of about 77 µM
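ADP-Glo luminescence end-point read after a 60 min room-temperature kinase reaction of PI5P4Kalpha plus substrate, initiated with ATP at 5 microM final. Buffer: 0.038 M HEPES pH 7.4, EGTA, 0.1% CHAPS, 5% DMSO.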
WRN inhibitor: inhibitors of human WRN helicase; Q14191; WRN helicase unwinding, fluorescent forked duplex, kinetic; Potency, µM (doses to about 114 µM), most hits filed as inhibitors; actives 0.46% (n = 360,000); AID 651768; also: nearly all actives have a fitted effect of over 55% in size
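Fluorescence dequenching readout, ex 525 nm/em 598 nm, kinetic mode: forked duplex DNA (100 nM final) with adjacent fluorophore and quencher unwound by WRN (20 nM final) with 2 mM ATP. Compound preincubation 15 min, room temperature.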
POLK inh: DNA polymerase kappa (human) inhibition; AID 588579; Q9UBT6; purified Pol kappa, fluorescent DNA synthesis assay, 10 min; Potency, µM (highest dose often 107 µM), hits mostly inhibitors; actives 0.53% (n = 400,000)
Target sequence (Q9UBT6 whole entry, looked up): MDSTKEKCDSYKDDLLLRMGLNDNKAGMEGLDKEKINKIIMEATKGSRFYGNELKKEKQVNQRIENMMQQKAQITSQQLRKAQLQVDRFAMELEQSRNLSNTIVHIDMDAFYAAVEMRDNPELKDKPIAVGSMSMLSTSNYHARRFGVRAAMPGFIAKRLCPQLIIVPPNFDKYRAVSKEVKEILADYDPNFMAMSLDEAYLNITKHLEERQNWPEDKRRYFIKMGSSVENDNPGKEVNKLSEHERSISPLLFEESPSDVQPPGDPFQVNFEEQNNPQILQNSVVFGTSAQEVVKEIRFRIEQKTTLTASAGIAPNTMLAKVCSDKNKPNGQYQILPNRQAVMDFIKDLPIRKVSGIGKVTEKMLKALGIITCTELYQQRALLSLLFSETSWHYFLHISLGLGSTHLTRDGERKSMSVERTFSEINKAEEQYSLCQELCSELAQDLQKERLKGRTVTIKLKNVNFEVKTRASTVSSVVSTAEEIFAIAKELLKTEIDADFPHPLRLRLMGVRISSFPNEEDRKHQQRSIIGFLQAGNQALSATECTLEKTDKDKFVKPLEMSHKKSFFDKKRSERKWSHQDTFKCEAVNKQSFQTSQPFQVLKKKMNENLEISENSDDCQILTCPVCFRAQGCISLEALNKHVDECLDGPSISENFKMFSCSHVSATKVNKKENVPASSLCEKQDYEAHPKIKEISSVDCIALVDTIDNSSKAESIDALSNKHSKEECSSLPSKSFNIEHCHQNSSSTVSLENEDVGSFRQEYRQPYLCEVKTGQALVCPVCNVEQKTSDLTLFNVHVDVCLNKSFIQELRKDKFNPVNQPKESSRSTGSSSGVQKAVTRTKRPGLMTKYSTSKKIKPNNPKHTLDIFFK
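50 nM final substrate added after 15 min RT preincubation of 10 nM Pol kappa with compound; fluorescence read at 0 and 10 min.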
Pol eta inh: DNA polymerase eta (human) inhibition; actives 1.2% (n = 390,000); Q9Y253; AID 588591; Potency, µM (top dose mostly 114 µM), actives largely listed as inhibitors; recombinant Pol eta, fluorescent DNA replication assay
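Fluorescent replication assay: 50 nM final substrate added after a 15 min room-temperature compound preincubation with 10 nM enzyme. Signal taken at 0 min and again at 10 min.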
PGK validate: TbPGK inhibition, hit validation; shares compounds with POLK inh; TbPGK coupled GAPDH assay, Kinase-Glo luminescence; Potency, µM (series often up to 57.5 µM), actives largely listed as inhibitors; actives 79% (n = 500); also: nearly all actives have a fitted effect of over 65% in size
POLI cherry-pick: Confirm cherry-picked inhibitors of human polymerase iota; Pol iota primer extension, TAMRA/BHQ fluorescence; shares compounds with POLK inh; AID 720496; Potency, µM, usual class: inhibitors; actives 77% (n = 1,500)
A number is an active result; . = inactive; ? = inconclusive; / = not tested or not shown; [ ] = another dose, or the depositor's remark. Only some compounds are listed: those with a hit (about 2.8% of all), similar ones and a draw of the others. Unless noted, calls follow the shape of the dose curve; as a rule, active = well fitted curve in the direction sought with a large enough effect; inconclusive = small, poorly fitted or top-dose-only effect, or another doubt; inactive = no such curve, though single readings can be large; an effect the other way counts as inactive or inconclusive.

SMILES	Pol iota inh	POLB inh	PI5P4Ka inh	WRN inhibitor	POLK inh	Pol eta inh	PGK validate	others
O=C1CC(C(=O)Nc2ccc(C(=O)O)cc2)C(c2ccccc2)O1 (stereo unspecified)	.	.	.	.	.	.	/
CCCOc1ccc(-c2nonc2NC(=O)c2cc(OC)c(OC)c(OC)c2)cc1OCCC	.	.	/	/	.	.	/
O=C(NCc1ccc2c(c1)OCO2)c1cccc2c1C(=O)N(C1CCCCC1)C2	.	.	.	.	.	.	/
Cn1nnnc1SCC(=O)Nc1nc2c(s1)CCCC2	.	.	/	.	.	.	/
O=C(COC(=O)/C=C/c1ccco1)Nc1cc(S(=O)(=O)N2CCOCC2)ccc1Cl	50.1µM	/	.	.[11.6 µM]	?	?	?
COc1ccc(-c2nc3c(C)cc(Br)cn3c2Cc2cccc(Cl)c2)cc1OC	/	/	.	.	/	/	/
CCOC(=O)c1cc(C)[nH]c(=S)c1C#N	.	.	?	.	.	.	/
O=C1/C(=C\c2c(NCCOCCO)nc3ccccn3c2=O)SC(=S)N1Cc1ccco1	?	17.8µM	.	22.4µM	?	79.4µM	/	POLI cherry-pick=?
O=C(COc1ccc(Cl)cc1Cl)Nc1ccccn1	.	.	/	.	.	.	18.3µM
COCCNC(=O)/C(C#N)=C/c1ccc(O)cc1	.	.	?	.	.	.	16.3µM
O=C1C2C3C=CC(CC3)C2C(=O)N1c1nccs1 (stereo unspecified)	15.8µM	22.4µM	-62.4	39.8µM	17.8µM	?	/	POLI cherry-pick=75.2
Cc1cc(C)c(S(=O)(=O)Nc2nnc(C(C)C)s2)c(C)c1	.	.	.	.	.	.	/
O=C(O)CCCN1C(=O)/C(=C/c2ccc(-c3nc4ccccc4s3)o2)SC1=S	?	12.6µM	?	?	50.1µM	3.16µM	?
O=C(O)c1ccc(-c2ccc(/C=C3\NC(=O)N(Cc4ccc(Cl)cc4)C3=O)o2)cc1Cl	1.41µM	4.47µM	-69.3	22.4µM	4.47µM	1.26µM	5.8µM
Cc1ccc(-c2cc(C(=O)N3CC(C)OC(C)C3)c3ccccc3n2)o1 (stereo unspecified)	.	/	.	.	.	.	/
CCOC(=O)c1cccc(NC(=O)NCc2cccn2Cc2ccccc2)c1	.	.	/	/	.	.	/
C/C(=N\NC(=O)c1ccccc1NC(=O)c1ccc(Cl)cc1)c1ccncc1	.	.	?	.	.	.	6.51µM
CCc1nc2ccc(C(=O)N3CCN(c4ccccc4)CC3)cc2nc1CC	.	.	.	.	.	.	/
O=C(N/N=C/c1cccc([N+](=O)[O-])c1)c1cc2c(ccc3ccccc32)o1	?	.	.	.	.	?	/	POLI cherry-pick=47.4
CCC(=O)N1CCc2cc(S(=O)(=O)N3CCN(c4ccccc4F)CC3)ccc21	.	.	/	/	.	.	/
Cc1cc(N2CCCCC2)nc2ccccc12	.	.	.	.	.	.	/
O=C1Nc2cc3c(cc2C1=O)sc1ccccc13	31.6µM	39.8µM	.	44.7µM	?	44.7µM	/	POLI cherry-pick=?
Fc1cccc(/C=N/Nc2nccnc2Cl)c1	.	.	?	.	.	.	16.3µM
CN(C)c1ccc(C(=O)Nc2sc(Nc3ccccc3)nc2C(N)=O)cc1	79.4µM	?	/	/	.	?	/	POLI cherry-pick=?
O=C(/C=C/c1ccc2c(c1)OCO2)c1ccc(O)cc1O	?	/	.	.	.	.	/
SMILES	Pol iota inh	POLB inh	PI5P4Ka inh	WRN inhibitor	POLK inh	Pol eta inh	PGK validate	others
CCOc1ccc(N/C=C/C(=O)c2ccccc2)c([N+](=O)[O-])c1	.	.	.	.	.	.	14.6µM
CCc1ccccc1NC(=O)CSc1nc2c(c(=O)[nH]1)CN(Cc1ccccc1OC)CC2	.	.	/	/	.	.	/
NNc1ccc([N+](=O)[O-])c2[nH][nH]c(=O)c12	/	/	-82.6	20µM	/	2µM	2.59µM
COCCn1c(C)cc(C2=NNC(=NC3CC3)SC2)c1C	.	.	.	.	.	.	16.3µM
C/C(N)=C(/C#N)C(=O)COC(=O)C1CCN(S(=O)(=O)c2cccs2)CC1	.	/	.	.	.	.	/
CC(C)(C)c1ccc(S(=O)(=O)NC(=O)C2(C)CCN2C(=O)c2cccc3ccccc23)cc1 (stereo unspecified)	/	/	.	.	/	/	/
COc1ccc(CN2CCn3nc(C(=O)NC4CC4)cc3C2=O)cc1	.	.	.	.	.	.	/
CCCCCn1c(N)c(-c2nc3ccccc3s2)c2c([N+](=O)[O-])nn(C)c(=O)c21	.	.	/	.	.	.	/
O=C(c1ccccc1)c1cc2ccc(O)cc2oc1=O	.	.	/	.	.	.	14.6µM
COC(=O)c1cc2oc(C)cc2n1CC(=O)Nc1ccc(C(C)C)cc1	.	.	/	/	.	.	/
CSCCC(NS(=O)(=O)c1ccc(C)cc1C)C(=O)Nc1cccnc1 (stereo unspecified)	.	/	.	.	.	.	/
COc1ccc2nc(NC(=O)c3ccoc3C)sc2c1	.	.	/	.	.	.	10.3µM
CCOc1cc(/C=N/NC(=O)c2nnn(-c3nonc3N)c2C)ccc1OCc1ccc(C)cc1	/	/	.	.[11.6 µM]	/	10µM	/	POLI cherry-pick=23.8
COc1ccc(OC)c(NC(=O)c2csc(Cl)c2OC)c1	.	.	.	.	.	.	/
O=C(O)c1c2c(nc3ccc(F)cc13)CCC2	.	.	/	.	.	.	/
CC(C)(C)NC(=O)c1ccc2c(c1)C(=O)N(Cc1ccco1)C2=O	.	.	.	.	.	.	/
O=C1NC(=Nc2ccc(Cl)cc2)/C(=C/c2ccco2)S1	28.2µM	8.91µM	?	.[11.6 µM]	?	56.2µM	/	POLI cherry-pick=?
Cc1ccc(C)c(N2CCN(CCCNC(=O)c3ccc4nc(CCc5ccccc5)oc4c3)CC2)c1	.	?	/	/	.	.	/
CN(C)C(=S)Nc1cccc(-c2n[nH]c(=S)o2)c1	.	.	.	.	.	.	/
Cc1cc(Cl)c(C)c(S(=O)(=O)N2CCN(CC(=O)N3CCOCC3)CC2)c1Cl	.	/	.	.	.	.	/
COc1ccc(C(=O)O/N=C(\N)c2ccccn2)cc1	.	.	-71	.	.	.	5.2µM
Cc1ccc(Nc2nc(N)nc(CSc3nnnn3-c3ccccc3)n2)cc1	20µM	22µM	.	.	.	?	/	POLI cherry-pick=30
C=CCOc1c(Cl)cc(C(=S)N2CCCC2)cc1OCC	.	.	.	.	.	.	/
Oc1ccc(/C=N/Nc2nccnc2Cl)cc1	.	.	-65.2	.	.	.	9.19µM
C=C(C)C(=O)OCCCCCCOc1ccc(C(=O)O)cc1	14µM	71µM	/	.	25µM	35µM	9.2µM
CCOC(=O)C(C)Sc1nnc(CNC(=O)c2ccc(OC)cc2)n1C1CCCCC1 (stereo unspecified)	.	.	/	.	.	.	/
O=C(O)C1Nc2ccc(Br)cc2C2C=CCC12 (stereo unspecified)	?	1.6µM	-82	28µM	10µM	3.2µM	18µM

Screening data (PubChem)
